Source: PubChem (National Center for Advancing Translational Sciences (NCATS))
KB-V1 MDR tox: qHTS assay for MDR1-selective chemotherapeutics: Primary screen using the drug-selected MDR subline cells KB-V1; KB-V1 MDR cells viability, CellTiter-Glo, 72 h; Potency, µM (top dose mostly 46.1 µM), hits mostly cytotoxic; actives 3.4% (n = 400,000); note: % is set by controls: 0 for no effect and ±100 for the full control effect; nearly all actives have a fitted effect of over 60% in size
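Drug-selected KB-V1 cells, grown in DMEM lacking phenol red with 10% FBS, receive compound titrations; after three days at 37 degrees C, surviving cell ATP is quantified by CellTiter-Glo luminescence and responses normalized and curve-fitted.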
KB-3-1 tox: qHTS assay for MDR1-selective chemotherapeutics: Primary screen using the parental adenocarcinoma cell KB-3-1; AID 1347075, 2019; actives 1.4% (n = 400,000); Potency, µM (highest dose often 46.1 µM), usual class: cytotoxic; KB-3-1 viability, CellTiter-Glo ATP luminescence, 72 h; note: % is set by controls: 0 for no effect and ±100 for the full control effect; nearly all actives have a fitted effect of over 60% in size
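Parental KB-3-1 adenocarcinoma cells in phenol-red-free DMEM with 10% FBS were pin-treated with compounds at several concentrations, incubated 72 h at 37 °C, and viability read by CellTiter-Glo luminescence; concentration-effect curves were fitted after normalization.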
MCF10A rereplic: A quantitative high throughput screen for small molecules that induce DNA re-replication in MCF 10a normal breast cells; MCF 10A DNA re-replication, Hoechst nuclear intensity, 48 h; AID 624296, 2012; actives 2.9% (n = 350,000); Potency, µM (highest dose often 46.1 µM), for the others: at the highest dose activity, positive = re-replication, usual class: activators; note: % of control where 0% means no effect; nearly all actives have a fitted effect of over 50% in size
SW480 rereplic: A quantitative high throughput screen for small molecules that induce DNA re-replication in SW480 colon adenocarcinoma cells. actives 1.8% (n = 340,000). SW480 DNA re-replication, Hoechst DNA content imaging, 48 h. Potency, µM (doses to about 46.1 µM), for the others: top-dose re-replication activation, actives largely listed as activators. AID 624297, 2012; note: % of control where 0% means no effect; nearly all actives have a fitted effect of over 55% in size
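SW480 cells exposed to compounds for 48 hr at 37 C, 5% CO2, then Hoechst-stained 40 min. Nuclear DNA content imaged by fluorescence scanning (405 nm excitation, 500-530 nm emission); re-replication scored as increased high-intensity nuclei.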
ELG1 DNA repair: qHTS screen for small molecules that inhibit ELG1-dependent DNA repair in human embryonic kidney (HEK293T) cells expressing luciferase-tagged ELG1. Potency, µM (highest dose often 46.1 µM), without a hit: top-dose activity change, negative = inhibition, usual class: inhibitors. HEK293T ELG1-luciferase reporter, luminescence, 16 h; DNA damage induced by 5-fluorouridine. actives 2.3% (n = 330,000). AID 504467, 2011; note: % is set by controls: 0 for no effect and ±100 for the full control effect; nearly all actives have a fitted effect of over 55% in size
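Reporter activity after DNA damage by 5-fluorouridine is monitored. Compound-treated cells incubate 16 hr at 37 °C, then ONE-Glo is added for 30 min before luminescence reading.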
* hit, by the source's call; i = inactive; ? = inconclusive; · = no result shown; ! = not active in a repeat. In the library only some 8.2% were active in any assay of this set; here they are far more common. Calls come from the whole dose curve; as a rule, active = well fitted curve in the direction sought with a large enough effect; inconclusive = small, poorly fitted or top-dose-only effect, or another doubt; inactive = no such curve, though single readings can be large; an effect the other way counts as inactive or inconclusive. Potency is the fitted concentration of half-maximal effect.

SMILES | KB-V1 MDR tox | KB-3-1 tox | MCF10A rereplic | SW480 rereplic | ELG1 DNA repair
Nc1ncc2[nH]c(N)nc2n1 | ? | i | -19.9% | -8.4% | ·
O=C(O)C1c2ccccc2Cc2ccccc21 | i | i | · | · | ·
O=C(OCc1nc(-c2ccccc2Cl)no1)c1ccco1 | i | i | 3.1% | -3.7% | 18.6%
CN1c2ccccc2C(O)=C(C(=S)Nc2ccc(F)c(Cl)c2)S1(=O)=O | 16.4µM* | 16.4µM* | ? | 2.5% | -25.4%
Cn1c(SCc2cccc([N+](=O)[O-])c2)nc2ccccc2c1=O | 2.59µM* | ? | ? | 11.0% | ?
CN1CC=C2C(C#N)=C(N)C(C#N)(C#N)[C@H](c3cccs3)[C@H]2C1 | i | i | -2.0% | -3.5% | -11.3%
COc1ccc(OCCCCN(C)Cc2ccccc2)cc1 | i | i | ? | 2.7% | -0.5%
CCOC(=O)c1cc(NC(=O)N(CC)C2CCCCC2)c(C)nc1C | 23.1µM* | i | 12.7% | -2.3% | 2.6%
COc1ccc(-c2nn(-c3ccccc3)cc2/C=N/NC(N)=S)cc1OC | ? | i | 1.64µM* | 2.06µM* | 1.84µM*
COc1ccc(C(=O)C2CCCN(Cc3cccn3-c3ccc(Cl)cn3)C2)c(OC)c1 (stereo not drawn) | 11.6µM* | ? | 19.3% | 17.2% | -24.7%
COc1ccc(OC)c(/C=C2\SC(=S)N(Cc3cccnc3)C2=O)c1 | 14.6µM* | ? | 6.51µM* | 16.4µM* | -16.7%
CCOC(=O)C1CCN(C(=O)Cn2nc(C)n3c(cc4sccc43)c2=O)CC1 | i | i | · | · | ·
CN(C)CCCN=c1cc(-c2ccccc2)oc2ccc(Cl)cc12 | ? | ? | 20.0% | 4.6% | ?
Cc1c(Cc2ccccc2)c(NCCN(C)C)n2c(nc3ccccc32)c1C#N | ? | i | 23.1µM* | 29.1µM* | ?
CCOc1ccc(/C=C/[N+](=O)[O-])c2ccccc12 | 18.4µM* | ? | 2.31µM* | 6.51µM* | ?
CC(=O)Nc1cccc(Nc2nc(-c3ccccc3F)nc3ccccc23)c1 | i | i | -3.4% | -4.1% | 14.6µM*
O=c1c(O)c(-c2ccccc2)oc2ccccc12 | i | i | ? | 5.4% | ·
C=CCNC(=O)c1ccc(C2SCC(=O)N2Cc2ccco2)cc1 (stereo not drawn) | i | i | -8.5% | -3.2% | -12.4%
CCOC(=O)c1c(-c2ccc(OC)cc2)csc1NC(=O)CSc1ncnc2sccc12 | i | i | 16.4µM* | -112.7% | ?
Clc1ccc2nc(-c3ccc(Cl)nc3)[nH]c2c1 | ? | i | ? | 13µM* | ?
CSc1ccc(NC(=O)C2(C)CCN2C(=O)Cc2ccc(C(C)(C)C)cc2)cc1 (stereo not drawn) | 16.4µM* | ? | · | · | ·
COc1cc(C2=NOC(C(=O)N3CCCc4ccccc43)C2)cc(OC)c1OC (stereo not drawn) | i | i | -1.7% | -1.2% | ?
CCC(C)Sc1cc(-c2nc3ccccn3c2NC2CCCCC2)ccc1OC (stereo not drawn) | 11.6µM*! | ? | 20.6µM* | 16.4µM* | ?
O=C(Nc1ccc(N2CCOCC2)cc1)c1cccc2ccccc12 | ? | ? | 29.2% | 9.2µM* | -8.0%
CC1=Nc2cc(C(=O)NC3CCC(C)CC3)ccc2Sc2c(C)ccc(C)c21 (stereo not drawn) | 0.259µM* | 0.517µM* | · | · | ·
SMILES | KB-V1 MDR tox | KB-3-1 tox | MCF10A rereplic | SW480 rereplic | ELG1 DNA repair
COc1ccc(NC(=O)C2CCCN2C(=O)OCc2ccccc2)cc1 (stereo not drawn) | i | i | 2.5% | -5.9% | -4.5%
COc1ccc(S(=O)(=O)N2CCCCCC2)cc1C(=O)N(C)Cc1ccc(F)cc1 | i | i | -9.5% | -57.0% | -4.4%
CCCC1S/C(=N/N=C/c2ccc(OC)cc2)N(Cc2ccc(OC)cc2)C1=O (stereo not drawn) | 16.4µM* | i | 10.9% | -1.0% | -23.7%
CC1CCCN(CCCNC(=O)c2coc3nc4ccccc4nc23)C1 (stereo not drawn) | ? | i | 21.4% | -4.5% | 5.6%
COc1ccc(CCNc2nc(-c3ccncc3)cs2)cc1OC | ? | i | 0.4% | -5.3% | ?
CCOc1ccc(S(=O)(=O)N(CC(=O)Nc2cccnc2)c2ccccc2)cc1 | ? | i | · | · | ·
N#CN=c1snc(-c2ccccc2)n1-c1ccc(Cl)cc1 | i | i | · | · | ·
NC(=S)N/N=C/c1cccnc1 | · | · | -0.5% | -5.9% | ·
CSc1cc(-c2ccc(Cl)cc2)n(Cc2ccccc2)c(=O)c1C#N | i | 16.4µM* | 15.3% | -3.2% | 7.5%
CCOc1ccc(NC(=O)C(=O)NCC(c2cccnc2)N2CCc3ccccc32)cc1 (stereo not drawn) | 18.4µM* | ? | · | · | ·
COc1ccc([C@H]2CC(=O)C[C@@H](CCn3cc(-c4ccc(F)cc4)nn3)O2)cc1 | ? | i | · | · | ·
CC1=C(C(=O)N2CCOCC2)CC(CC(=O)NCCc2ccccn2)C(=O)N1CCCN1CCCC1=O (stereo not drawn) | i | i | · | · | ·
Cc1noc(C)c1-c1ccc(C(=O)Nc2ccc(C(C)C)cc2)c2occc12 | i | i | · | · | ·
O=C(Cn1c2ccccc2c2nc3n(c(=O)c21)CCCS3)Nc1ccccc1 | i | i | 5.4% | ? | 5.17µM*
CCOc1ccc2[nH]cc(S(=O)(=O)c3ccc(Cl)cc3)c(=O)c2c1 | ? | i | 6.3% | -0.3% | ?
O=C(Nc1ccc(OC(F)F)c(Cl)c1)C(c1ccccc1)c1ccccc1 | ? | ? | 2.31µM* | 16.6% | -12.0%
C=CCC[C@H](Cc1ccc(F)cc1)C(=O)OC[C@H](Cc1c[nH]c2ccccc12)NC(=O)[C@H](CC=C)CC(=O)N(CCO)Cc1ccccc1 | ? | ? | ? | ? | 20.6µM*
